# Where “and” joins values, the source holds several entries; their conditions need not be identical. Equal values may be shown once. Read-outs that look alike come from different tables or passages of the source.
# Experiments:
# [1] = test system: QSK; details: n = 1
# [2] = test system: RAF1; details: n = 1
# [3] = test system: RET; details: n = 1
# [4] = test system: RIOK1; details: n = 1
# [5] = test system: RIOK2; details: n = 1
# [6] = test system: RIOK3; details: n = 1
# [7] = test system: RIPK1; details: n = 1
# [8] = test system: RIPK2; details: n = 1
# [9] = test system: RIPK4; details: n = 1
# [10] = test system: RIPK5; details: concentration: 1 μM, replicates: in singlicate; n = 1
# [11] = test system: ROCK1; details: n = 1
# [12] = test system: ROCK2; details: n = 1
# [13] = test system: ROS1; details: n = 1
# [14] = test system: RPS6KA4(Kin.Dom.1-N-terminal); details: n = 1
# [15] = test system: RPS6KA4(Kin.Dom.2-C-terminal); details: concentration: 1 μM, replicates: in singlicate; n = 1
# [16] = test system: RPS6KA5(Kin.Dom.1-N-terminal); details: n = 1
# [17] = test system: RPS6KA5(Kin.Dom.2-C-terminal); details: n = 1
# [18] = test system: T1, RSK1(Kin.Dom.1-N-terminal); details: n = 1
# T1 construct: gene RPS6KA1
# [19] = test system: T2, RSK1(Kin.Dom.2-C-terminal); details: n = 1
# T2 construct: gene RPS6KA1
# [20] = test system: T3, RSK2(Kin.Dom.1-N-terminal); details: n = 1
# T3 construct: gene RPS6KA3
# [21] = concentration: 1 μM, replicates: in singlicate
# [22] = concentration: 1 μM,replicates: in singlicate, 1 µM
# 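Note: KINOMEscan kinase panel screen.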
compound,measurement,setting,value
Cc1cccc(-c2nc(Nc3ccncc3)c3ccccc3n2)n1 [GW855857],%Inh,[1]; [21],0%
same,%Inh,[2]; [21],39%
same,%Inh,[3]; [21],9%
same,%Inh,[4]; [21],0%
same,%Inh,[5]; [21],0%
same,%Inh,[6]; [21],35%
same,%Inh,[7]; [21],4%
same,%Inh,[8]; [21],71%
same,%Inh,[9]; [21],0%
same,%Inh,[10],0%
same,%Inh,[11]; [21],0%
same,%Inh,[12]; [21],0%
same,%Inh,[13]; [21],0%
same,%Inh,[14]; [21],20%
same,%Inh,[15],0%
same,%Inh,[16]; [21],0%
same,%Inh,[17]; [21],4%
same,%Inh,[18]; [21],0%
same,%Inh,[19]; [21],8%
same,%Inh,[20]; [21],0%
CSc1nn2c(=O)cc(N3CCOCC3)nc2n1Cc1cccc(C(F)(F)F)c1C [GSK2363608],%Inh,[1]; [22],55% and 8%
same,%Inh,[2]; [22],14% and 11%
same,%Inh,[3]; [22],19% and 56%
same,%Inh,[4]; [22],37% and 10%
same,%Inh,[5]; [22],19% and 5%
same,%Inh,[6]; [22],39% and 0%
same,%Inh,[7]; [22],26% and 0%
same,%Inh,[8]; [22],0% and 14%
same,%Inh,[9]; [22],22% and 13%
same,%Inh,[10],0%
same,%Inh,[11]; [22],98.3% and 17%
same,%Inh,[12]; [22],98.9% and 0%
same,%Inh,[13]; [22],14% and 0%
same,%Inh,[14]; [22],28% and 0%
same,%Inh,[15],0%
same,%Inh,[16]; [22],12% and 0%
same,%Inh,[17]; [22],19% and 9%
same,%Inh,[18]; [22],20% and 10%
same,%Inh,[19]; [22],1% and 0%
same,%Inh,[20]; [22],9% and 2%
Cc1csc(-c2nc(Nc3ccncc3)c3ccccc3n2)n1 [GW869640],%Inh,[1]; [21],35%
same,%Inh,[2]; [21],0%
same,%Inh,[3]; [21],0%
same,%Inh,[4]; [21],38%
same,%Inh,[5]; [21],39%
same,%Inh,[6]; [21],1%
same,%Inh,[7]; [21],0%
same,%Inh,[8]; [21],52%
same,%Inh,[9]; [21],44%
same,%Inh,[10],34%
same,%Inh,[11]; [21],65%
same,%Inh,[12]; [21],18%
same,%Inh,[13]; [21],22%
same,%Inh,[14]; [21],52%
same,%Inh,[15],17%
same,%Inh,[16]; [21],13%
same,%Inh,[17]; [21],16%
same,%Inh,[18]; [21],0%
same,%Inh,[19]; [21],22%
same,%Inh,[20]; [21],42%
Cl.c1ccc(-c2n[nH]cc2-c2ccnc(-c3ccc(CN4CCOCC4)cc3)c2)nc1 [GW776245],%Inh,[1]; [21],0%
same,%Inh,[2]; [21],37%
same,%Inh,[3]; [21],0%
same,%Inh,[4]; [21],19%
same,%Inh,[5]; [21],0%
same,%Inh,[6]; [21],20%
same,%Inh,[7]; [21],11%
same,%Inh,[8]; [21],36%
same,%Inh,[9]; [21],0%
same,%Inh,[10],0%
same,%Inh,[11]; [21],0%
same,%Inh,[12]; [21],0%
same,%Inh,[13]; [21],0%
same,%Inh,[14]; [21],0%
same,%Inh,[15],0%
same,%Inh,[16]; [21],0%
same,%Inh,[17]; [21],44%
same,%Inh,[18]; [21],0%
same,%Inh,[19]; [21],17%
same,%Inh,[20]; [21],34%
CCn1c(-c2cccnc2O)nc2cnccc21 [SB-736715],%Inh,[1]; [21],0%
same,%Inh,[2]; [21],0%
same,%Inh,[3]; [21],5%
same,%Inh,[4]; [21],6%
same,%Inh,[5]; [21],0%
same,%Inh,[6]; [21],0%
same,%Inh,[7]; [21],0%
same,%Inh,[8]; [21],0%
same,%Inh,[9]; [21],21%
same,%Inh,[10],0%
same,%Inh,[11]; [21],11%
same,%Inh,[12]; [21],0%
same,%Inh,[13]; [21],0%
same,%Inh,[14]; [21],0%
same,%Inh,[15],0%
same,%Inh,[16]; [21],0%
same,%Inh,[17]; [21],0%
same,%Inh,[18]; [21],0%
same,%Inh,[19]; [21],0%
same,%Inh,[20]; [21],4%

# Reference: article PMC5540273 (PLoS ONE, 2017)
